Results: PubChem BioAssay (NCI)
This is part of a sample that, as a whole, favours compounds with a hit. Of some 79,000 tested, about 15% had one in any assay. Rule as the data show it: active = growth inhibition above about 70%; inactive = the rest.

What was measured:
[1] = NCI Yeast Anticancer Drug Screen. Data for the rad50 strain (AID 155);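 also: 0% = growth of vehicle-only cultures of the same strain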; settings: S. cerevisiae rad50 strain growth inhibition; at 50.0 µM; stronger effect = higher value
In short: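 Inhibition values express reduced yeast growth in compound-treated cultures relative to vehicle-treated controls.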

[2] = NCI Yeast Anticancer Drug Screen. Data for the mec2-1 strain (AID 157); settings: S. cerevisiae mec2-1 strain, at 50.0 µM, stronger effect = higher value
In short: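 Growth inhibition is read against vehicle-treated controls after compound exposure of the mec2-1 yeast strain, which is defective in DNA damage repair or cell cycle control.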

[3] = NCI Yeast Anticancer Drug Screen. Data for the sgs1 mgt1 strain (AID 161);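 also: 0% = growth of cultures given vehicle only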; settings: S. cerevisiae sgs1 mgt1 strain, at 50.0 µM, stronger effect = higher value
In short: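 Compounds are added to genetically altered yeast, and growth is compared with cultures given vehicle alone to give percent inhibition.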

[4] = NCI Yeast Anticancer Drug Screen. Data for the cln2 rad14 strain (AID 165);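 also: 0% = growth equal to vehicle treated cultures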; settings: S. cerevisiae cln2 rad14 strain, at 50.0 µM, stronger effect = higher value
In short: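 Growth inhibition, relative to vehicle-treated controls, is the read-out. The test organism is a yeast strain with defined genetic alterations, cln2 rad14.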

[5] = NCI Yeast Anticancer Drug Screen. Data for the bub3 strain (AID 167); settings: S. cerevisiae bub3 mutant strain, at 50.0 µM, stronger effect = higher value
In short: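 Steps: expose the mutant yeast strain to compound; grow alongside vehicle-treated cultures; measure growth; express inhibition against the vehicle cultures.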

[6] = NCI Yeast Anticancer Drug Screen. Data for the mlh1 rad18 strain (AID 175); settings: S. cerevisiae mlh1 rad18 strain growth inhibition; at 50.0 µM; stronger effect = higher value
In short: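 Cells of a genetically altered yeast strain, deficient in DNA damage repair, were treated with compound. Their growth was then compared with that of vehicle-treated cultures to give inhibition.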

Measured: growth inhibition

NC(=S)CNC(=O)c1ccccc1
inactive: [1] -28.6% | [2] -33.1% | [3] -29.3% | [4] -9.55% | [5] -11.8% | [6] 9.6%

C(=Nc1ccccc1)Nc1ccccc1
inactive: [1] 2.85% | [2] 15.1% | [3] 16.4% | [4] 25.9% | [5] -15.4% | [6] -12.8%

O=C(Oc1ccc(OC(=O)c2ccc([N+](=O)[O-])cc2)cc1)c1ccccc1
inactive: [1] 9.85% | [2] -2.25% | [3] -1.4% | [4] 26.4% | [5] -3.05% | [6] 5.25%

CCOCC(=O)N[C@H]1CCc2cc(OC)c(OC)c(OC)c2-c2ccc(SC)c(=O)cc21
inactive: [1] 10.7% | [2] 26.9% | [3] 12.2% | [4] -53.6% | [5] -8.3% | [6] 47.1%

O=C(O)c1cc(Cl)cc([N+](=O)[O-])c1
inactive: [1] 41.1% | [2] -3% | [3] 52.5% | [4] 19.3% | [5] 23% | [6] 52.9%

O=C1C=CC(=NCl)C=C1
inactive: [1] -18.6% | [2] -24.9% | [3] 4.35% | [4] -21.9% | [5] 1.15% | [6] 10.6%

Cc1ccc(S(=O)(=O)N/N=C/c2oc(-c3ccncc3)c(-c3ccncc3)c2[N+](=O)[O-])cc1
inactive: [1] -1.15% | [2] 10.8% | [3] 17.4% | [4] 27.8% | [5] -11.5% | [6] 17.1%

COc1ccc(C2C(Cl)C(=O)N2NC(=O)c2ccccc2O)cc1OC (centres undefined)
inactive: [1] 2.85% | [2] -12.1% | [3] -18.6% | [4] 15.4% | [5] -22.4% | [6] -34.1%

COC(=O)C(=O)C(C(C)=O)C(=O)C(=O)Nc1ccc(C)cc1C (centres undefined)
inactive: [1] 19.1% | [2] 14.1% | [3] 1.95% | [4] 15.2% | [5] 26.1% | [6] 17.9%

Cn1ncc2c(=O)[nH]c(N)nc21
inactive: [1] 6.65% | [2] 31.2% | [3] -19.6% | [4] 1.2% | [5] -3.15% | [6] -5.85%

CC(=O)NNC(=S)/N=C/C(C(=O)Nc1ccc([N+](=O)[O-])cc1)=C(\C)O
inactive: [1] -19.8% | [2] 4.4% | [3] -21.9% | [4] 15.8% | [5] 6.5% | [6] -4%

CCCC(CC/C(C)=N/NC(N)=O)[N+](=O)[O-] (centres undefined)
inactive: [1] -20.1% | [2] -9.25% | [3] 0.05% | [4] -9.55% | [5] 4.75% | [6] 8.5%

Cc1ccc(C(=O)O)c(=O)[nH]1
inactive: [1] 3.65% | [2] -26.1% | [3] 5.3% | [4] 2.05% | [5] 7.3% | [6] -2%

[O-][N+](=Nc1ccccc1)c1ccccc1
inactive: [1] 1.2% | [2] 1.35% | [3] 35.9% | [4] -0.9% | [5] 3.75% | [6] 24%

CCOc1cc2c(cc1C(C)c1ccc(OCc3ccccc3)cc1)OCO2 (centres undefined)
inactive: [1] 6.55% | [2] 3.55% | [3] 2.7% | [4] 1.25% | [5] -2.1% | [6] -20.1%

CSCSCC(CO)NC(=O)/C(C)=C\c1c(C)[nH]c(=O)[nH]c1=O (centres undefined)
inactive: [1] -3.35% | [2] -2% | [3] -2.35% | [4] -7% | [5] 8.4% | [6] -13.1%

CC1(C)OCC(Cc2ccc3c(c2)OCO3)CO1
inactive: [1] 1.7% | [2] -11.1% | [3] -5.75% | [4] -32.2% | [5] 22.5% | [6] 2.25%

O=C(O)c1cc(N2C(=O)c3ccc4c5ccc6c7c(ccc(c8ccc(c3c48)C2=O)c75)C(=O)N(c2ccc(O)c(C(=O)O)c2)C6=O)ccc1O
inactive: [1] -8.4% | [2] 10% | [3] 3.2% | [4] 34% | [5] 1.65% | [6] 26.3%

O=C(N/N=C\c1ccccc1)Nc1cccc2ccccc12
inactive: [1] -27.4% | [2] 16.4% | [3] 20.3% | [4] -25.9% | [5] 27.9% | [6] -9.75%
